# Screening results as filed in PubChem BioAssay.
# A selection: hits, their analogues and other compounds. The true share with any hit is near 4.1%.
# tim10-1 inh: inhibits growth of tim10-1 mutant yeast; S. cerevisiae tim10-1 ts strain growth, BacTiter-Glo, 24 h; inhibition, % at 20 µM; 330,000 tested, 2.2% active; AID 463190;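 active means inhibition of at least 40%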;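 further: mutant grown at 25 °C; 0% = DMSO wells with yeast and 100% = wells holding no yeast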
# NALP3 yeast inh: NALP3 inhibition in yeast. 330,000 tested, 0.39% active. AID 2825. Yeast reconstituted NLRP3/ASC/caspase-1, beta-gal luminescence, 24 h. inhibition, % at 10 µM;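 active means inhibition of 50% or more; inactive means inhibition below 50%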;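 further: plate controls were induced DMSO wells for no effect and uninduced yeast grown without galactose for full effect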
# TIM10 inh: inhibits growth of TIM10 yeast strain. S. cerevisiae TIM10 strain growth, BacTiter-Glo luminescence, 24 h. inhibition, % at 10 µM. 330,000 tested, 1.4% active. AID 463195;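 active means inhibition of 40% or more at the single tested concentration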;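 further: wild-type TIM10 isogenic control strain grown at permissive 25 °C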
# NALP1 inh: NALP1 inhibition. S. cerevisiae NALP1/ASC/caspase-1 growth, X-gal OD620, 72 h. inhibition, % at 10 µM. 280,000 tested, 0.61% active. AID 2071; in the data active means inhibition mostly above about 24%, no sharp cut-off; inactive means mostly below about 32%
# tim23-1 inh: inhibits growth of tim23-1 mutant yeast; S. cerevisiae tim23-1 growth, BacTiter-Glo luminescence, 24 h; inhibition, % at 20 µM; 330,000 tested, 1.3% active; AID 463212;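 active means growth inhibition of the mutant yeast at or above 50%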;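 further: temperature-sensitive mutant grown at 25 °C; plate controls were DMSO-treated mutant yeast for no effect and medium wells lacking yeast for full effect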
# tim10-1 confirm: confirmation of tim10-1 mutant yeast growth inhibitors; shares compounds with tim10-1 inh; S. cerevisiae tim10-1 ts strain growth, BacTiter-Glo, 24 h; inhibition, % at 20 µM; 7,400 tested, 56% active;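 active means inhibition of yeast growth at or above a set limit in either of two repeat tests at 20 µM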;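 further: tim10-1 mutant grown at permissive 25 °C to find synthetic lethal compounds; 0% = DMSO yeast wells and 100% = medium wells without yeast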
# Active calls of the source: *; . = not tested or not shown.
SMILES,tim10-1 inh,NALP3 yeast inh,TIM10 inh,NALP1 inh,tim23-1 inh,tim10-1 confirm
COC(=O)c1ccn(Cc2ccccc2Cl)n1,.,.,.,11,.,.
COc1cc(/C=C(\C#N)C(=O)N2CCCCC2)ccc1O,33,6,18,7,34,.
O=C(CSC(=S)N1CCCC1)Nc1cc2c(cc1Br)OCCO2,7,24,5,15,9,.
Cc1cccn2cc(CSc3nnc(Nc4ccc(C(C)C)cc4)s3)nc12,45*,16,17,18,16,28
CCOC(=O)c1sc2nc3c(cc2c1N)COC(C)(C)C3,40*,24,4,-78,20,26
Cc1nc(NS(=O)(=O)c2cccs2)c2c3c(sc2n1)CCC3,44*,8,26,12,43,29*
C#CCN(Cc1ccco1)C(=O)c1ccc(OC2CCN(Cc3ccccn3)CC2)cc1,-5,6,3,17,-5,.
O=C(Nc1ccc(-c2cn3ccccc3n2)cc1)c1ccc(Cl)cc1,-5,18,3,15,11,.
CCN(CC)CCN(C(=O)c1cc2ccccc2cc1OC)c1nc2ccc(OC)cc2s1,56*,27,16,5,38,24
CCOC(=O)c1c(S(=O)(=O)NC2CCN(C(=O)OCC)CC2)c(C)n(C)c1C,16,8,7,17,13,.
OCc1ccc(-c2nn(Cc3ccccc3)c3ccccc23)o1,40*,10,3,.,44,30*
CNC(=O)NC(=O)CSc1ccc(S(=O)(=O)N(C)C2CCCCC2)cn1,21,15,12,.,31,.
C/C(=N\NC(=S)Nc1c(C)cccc1C)c1ccc(OC(F)F)cc1,43*,15,32,17,17,41*
CN(C)CCCN(C(=O)c1ccc(C(=O)c2ccccc2)cc1)c1nc2c(F)cccc2s1,47*,13,19,28,18,13
O=C(CCNC(=O)c1ccco1)NCc1ccc(C(=O)O)cc1,-8,14,-16,.,0,.
CSc1ncc(Cl)c(C(=O)Nc2nnc(SC/C=C/c3ccccc3)s2)n1,42*,-14,16,28,29,39*
O=C(NCc1ccccc1)NC(=O)c1ccccc1F,-1,11,4,0,15,.
O=C(c1ccc(Cn2cc(Br)cn2)cc1)N1CCN(c2ccccc2)CC1,52*,33,32,7,44,44*
COc1ccc(NC(=O)CN(C)C(=O)c2cn(-c3ccccc3)nc2-c2ccc(Cl)cc2)cc1,41*,9,14,.,36,20
CC(C)(C)OC(=O)N[C@@H](Cc1ccccc1)c1nnc(SCC(=O)O)o1,0,0,-1,-24,12,.
CCOc1cccc(/C=N/NC(=O)c2ccc3c(c2)OCCO3)c1O,48*,13,1,-12,26,-33
O=C(Nc1ccc(N2CCN(C(=O)c3ccc(Cl)cc3)CC2)cc1)c1ccc(Br)o1,34,12,0,20,12,.
O=[n+]1cc(-c2ccc(Cl)cc2)n([O-])c2c1CCCCC2,4,13,4,27,-7,.
CCO/N=C(\N)c1[nH]ncc1Br,8,17,9,24,9,.
C=C(C)CNC(=S)N=Nc1c(O)[nH]c2ccc([N+](=O)[O-])cc12,42*,24,20,-13,27,19
SMILES,tim10-1 inh,NALP3 yeast inh,TIM10 inh,NALP1 inh,tim23-1 inh,tim10-1 confirm
O=C(/C=C\c1ccc(-c2ccccc2)o1)c1ccccc1,48*,13,31,41,45,48*
Cc1ccc(NC(=S)NCCSc2ccc(Cl)cc2)cc1,38,33,32,6,36,.
O=C(Cn1cnc2c(nnn2Cc2ccccc2F)c1=O)N1CCN(c2ccccc2)CC1,-42,14,-20,7,-11,.
O=C(O)c1ccccc1/C=N/n1c(C2CCCCC2)n[nH]c1=S,-7,10,9,-6,-3,.
C=CCn1nc([N+](=O)[O-])nc1Sc1cccc2cccnc12,52*,-4,16,14,41,37*
O=C(Nc1ccccc1Cl)C1CCCN(c2ncnc3c2nc2n3CCCCC2)C1 (stereo not given),54*,15,22,2,40,12
CCC(=O)Oc1ccc(-c2nc(-c3cccnc3)no2)cc1,47*,12,38,6,44,46*
S=C(NCCC(c1ccccc1)c1ccccc1)Nc1cccc(Cl)c1,40*,30,33,3,32,17
CCN(CC(=O)Nc1c(F)cccc1F)C(=O)CCc1nc2cc(S(=O)(=O)N3CCOCC3)ccc2n1C,2,13,-1,.,8,.
C=CCSC1=N/C(=C\c2cc(OCC)c(OC(C)=O)c([N+](=O)[O-])c2)C(=O)S1,42*,-57,12,-22,27,25
COc1ccc(CCNc2oc(COc3ccccc3)nc2C#N)cc1,47*,18,5,3,19,43*
CCOc1ccc(C(=O)/C=C/c2cc(OC)c(OC)c(OC)c2)cc1,45*,5,32,9,25,29
COc1cc(/C=N/N2C(=O)c3ccccc3NC2(C)c2cccc([N+](=O)[O-])c2)cc(Br)c1O (stereo not given),44*,13,31,-15,30,21
COc1ccc(-c2oc3ncnc(NCCCN4CCOCC4)c3c2-c2ccc(OC)cc2)cc1,41*,-1,29,36,48,23
CN(C)C(=O)COc1ccc(Oc2ccccc2)cc1,-10,21,-11,16,-4,.
CC1(C)CC(NC(=O)c2cc(COc3cccc(C(F)(F)F)c3)on2)CCO1 (stereo not given),48*,14,13,12,31,19
CCN(CC)S(=O)(=O)c1cccc(C(=O)NC2CCCCC2)c1,17,7,3,7,19,.
Cc1cc(C(=O)c2ccc(C(C)(C)C)cc2)c(NC(=O)CCl)s1,32,-1,7,28,21,.
N/C(=N\OC(=O)c1ccc(F)cc1)c1cccc([N+](=O)[O-])c1,48*,15,25,-1,28,63*
COc1cccc(NC(=O)CCC(=O)N2CC(C)Oc3ccc(C)cc32)c1 (stereo not given),13,-9,14,8,25,.
O=S(=O)(NCCc1cn2ccccc2n1)c1ccc2c(c1)CCCC2,-10,8,-2,24,6,.
COc1cc(C)c(NC(=S)Nc2ccc(Cl)c(Cl)c2)cc1OC,45*,-6,26,11,34,23
Cc1occc1-c1nnc(SCC(=O)Nc2ccccc2)n1C,14,3,17,0,13,.
Cc1ccc(-c2nn(-c3ccccc3)cc2CO)cc1,3,26,9,18,21,.
